Activity calls are given as the source filed them. The calls were made as follows: active = hit-call score of the fitted dose curve at least 0.9, where 1 is the maximum; inactive = score below 0.9.

In general, AC50 refers to the midpoint of the concentration-response curve, whichever way the signal moves.

Read-out in test [1]: Monokine induced gamma interferon (MIG), CXCL9 (gene 4283)
Kind of test: BSK_hDFCGF_MIG: BioMAP Diversity Plus: hDFCGF Assay for Monokine induced gamma interferon (MIG) Biomarker Activity (AID 2283063). Particulars: primary human foreskin fibroblasts; actives raise or lower the signal. The gist of the method: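 Human primary foreskin fibroblasts in the hDFCGF system, exposed to test chemical for 24 h; MIG measured by ELISA. Bidirectional curve fitting against DMSO negative control as activity baseline.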

Read-out in test [2]: Vascular cell adhesion molecule 1 (VCAM1), VCAM1 (gene 7412)
The experiment in a line: BSK_hDFCGF_VCAM1: BioMAP Diversity Plus: hDFCGF Assay for Vascular cell adhesion molecule 1 (VCAM1) Biomarker Activity (AID 2283065).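 As to AC50: VCAM-1 protein level quantified by ELISA after 24 h chemical exposure.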 As to conditions: primary human foreskin fibroblasts; actives raise or lower the signal. The gist of the method: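 ELISA readout of VCAM-1 on human dermal fibroblast primary cultures, 24 h after chemical exposure. Gain or loss of signal fitted in both directions against DMSO baseline.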

Read-out in test [3]: Plasminogen activator inhibitor-1 (PAI1), SERPINE1 (gene 5054)
Kind of test: BSK_hDFCGF_PAI1: BioMAP Diversity Plus: hDFCGF Assay for Plasminogen activator inhibitor-1 (PAI1) Biomarker Activity (AID 2283066). As to conditions: primary human foreskin fibroblasts; actives raise or lower the signal. The gist of the method: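 Fibroblasts from human foreskin were treated with test chemical. After 24 h, PAI-1 was measured by ELISA. Activity was fitted in both directions relative to DMSO.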

Read-out in test [4]: Intercellular Adhesion Molecule 1 (ICAM1), ICAM1 (gene 3383)
Kind of test: BSK_KF3CT_ICAM1: BioMAP Diversity Plus: KF3CT Assay for Intercellular Adhesion Molecule 1 (ICAM1) Biomarker Activity (AID 2283067). As to conditions: primary human keratinocytes with fibroblasts; actives raise or lower the signal. The gist of the method:
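Cell-surface ICAM-1 was measured by ELISA 24 h after dosing primary human skin keratinocytes co-cultured with fibroblasts. Parallel SRB staining tracked overt cytotoxicity. Gain or loss of signal was fitted relative to DMSO.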

Read-out in test [5]: Interferon-gamma inducible Protein 10 (IP10), CXCL10 (gene 3627)
Kind of test: BSK_KF3CT_IP10: BioMAP Diversity Plus: KF3CT Assay for Interferon-gamma inducible Protein 10 (IP10) Biomarker Activity (AID 2283068). As to conditions: primary human keratinocytes with fibroblasts; actives raise or lower the signal. The method, boiled down: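 Signal is secreted/surface IP-10 by ELISA in a human primary skin co-culture of keratinocytes and foreskin fibroblasts, taken 24 h post-dosing; DMSO served as negative control.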

Test [6] in a line: BSK_KF3CT_SRB: Viability Assessment in the BioMAP Diversity Plus: KF3CT Assay (AID 2283069).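 Also: read 24 h after compound addition.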 As to conditions: primary human keratinocytes with fibroblasts. The gist of the method:
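Overt cytotoxicity is assessed as total protein by sulforhodamine B staining in parallel human skin co-cultures at 24 h after dosing. DMSO serves as negative control and baseline.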

Read-out in test [7]: Interleukin-1 alpha (IL1a), IL1A (gene 3552)
The experiment in a line: BSK_KF3CT_IL1a: BioMAP Diversity Plus: KF3CT Assay for Interleukin-1 alpha (IL1a) Biomarker Activity (AID 2283070). As to conditions: primary human keratinocytes with fibroblasts; actives raise or lower the signal. The method, boiled down:
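Readout is IL-1a level by ELISA, compared bidirectionally with DMSO as baseline. Cells: human keratinocytes co-cultured with foreskin fibroblasts, harvested 24 h post-dose.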

Read-out in test [8]: TIMP metallopeptidase inhibitor 2 (TIMP2), TIMP2 (gene 7077)
The experiment in a line: BSK_KF3CT_TIMP2: BioMAP Diversity Plus: KF3CT Assay for TIMP metallopeptidase inhibitor 2 (TIMP2) Biomarker Activity (AID 2283071). Particulars: primary human keratinocytes with fibroblasts; actives raise or lower the signal. The method, boiled down: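 Chemicals were dosed onto human skin primary co-cultures of keratinocytes and foreskin fibroblasts, and TIMP-2 was measured by ELISA after 24 hours. Activity in either direction was fitted relative to DMSO.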

Read-out in test [9]: Transforming growth factor beta 1 (TGFb1), TGFB1 (gene 7040)
Kind of test: BSK_KF3CT_TGFb1: BioMAP Diversity Plus: KF3CT Assay for Transforming growth factor beta 1 (TGFb1) Biomarker Activity (AID 2283072). Particulars: primary human keratinocytes with fibroblasts; actives raise or lower the signal. The method, boiled down:
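KF3CT co-culture (keratinocytes + fibroblasts), 24 h exposure → TGF-b1 ELISA → bidirectional fit, DMSO = baseline. Parallel SRB total-protein staining (0.1% SRB, 10% TCA fixation, 560 nm) for cytotoxicity.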

Read-out in test [10]: Matrix Metallopeptidase 9 (MMP9), MMP9 (gene 4318)
The experiment in a line: BSK_KF3CT_MMP9: BioMAP Diversity Plus: KF3CT Assay for Matrix Metallopeptidase 9 (MMP9) Biomarker Activity (AID 2283074). As to conditions: primary human keratinocytes with fibroblasts; actives raise or lower the signal. The gist of the method:
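Values come from bidirectional fitting relative to DMSO of MMP-9 levels, which were measured by ELISA. Measurements were taken 24 h after chemical dosing of a keratinocyte and foreskin fibroblast co-culture.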

Read-out in test [11]: urokinase plasminogen activator (uPA), PLAU (gene 5328)
Kind of test: BSK_KF3CT_uPA: BioMAP Diversity Plus: KF3CT Assay for urokinase plasminogen activator (uPA) Biomarker Activity (AID 2283075). As to conditions: primary human keratinocytes with fibroblasts; actives raise or lower the signal. The method, boiled down: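 Values derive from bidirectional fitting against DMSO controls. Keratinocyte/foreskin fibroblast co-cultures received chemical; 24 h later uPA was detected by ELISA, with SRB total-protein staining in parallel wells for overt cytotoxicity.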

Read-out in the next test: CD40, CD40 (gene 958)
Kind of test: BSK_LPS_CD40: BioMAP Diversity Plus: LPS Assay for CD40 Biomarker Activity (AID 2283076). As to conditions: primary human HUVEC with PBMC; actives raise or lower the signal. The method, boiled down:
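In the LPS system of human endothelial cells with peripheral blood mononuclear cells, CD40 levels were read by ELISA 24 h post-treatment. Signal changes in either direction were fitted against the DMSO baseline, with parallel SRB protein staining.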

Read-out in test [12]: E-selectin (Homo sapiens) (UniProt P16581)
The experiment in a line: BSK_LPS_Eselectin: BioMAP Diversity Plus: LPS Assay for Eselectin Biomarker Activity (AID 2283077). Particulars: primary human HUVEC with PBMC; actives raise or lower the signal. The method, boiled down: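 E-selectin ELISA on LPS-stimulated endothelial cell/PBMC co-cultures, read 24 h post-treatment; gains and losses fitted against DMSO. Parallel SRB staining (0.1% SRB after 10% TCA fixation, 560 nm) flags overt cytotoxicity.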

Read-out in test [13]: Interleukin-8 (IL8), CXCL8 (gene 3576)
The experiment in a line: BSK_LPS_IL8: BioMAP Diversity Plus: LPS Assay for Interleukin-8 (IL8) Biomarker Activity (AID 2283078). Particulars: primary human HUVEC with PBMC; actives raise or lower the signal. The method, boiled down: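 ELISA read-out of IL-8 after 24 h chemical treatment of LPS-activated endothelial/PBMC human primary co-cultures. Changes either up or down relative to DMSO; overt cytotoxicity checked by sulforhodamine B staining in parallel wells.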

Test [14] in a line: BSK_LPS_SRB: Viability Assessment in the BioMAP Diversity Plus: LPS Assay (AID 2283079).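 Also: total protein by sulforhodamine B absorbance as a cytotoxicity measure; measured one day after compound addition.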 As to conditions: primary human HUVEC with PBMC. The gist of the method: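 SRB viability endpoint: cells fixed with 10% TCA, stained with 0.1% SRB, read at 560 nm, 24 h post-dose. HUVEC/PBMC co-culture; signal change in either direction scored relative to DMSO.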
Read-out in test [15]: Interleukin-1 alpha (IL1a), IL1A (gene 3552)
Kind of test: BSK_LPS_IL1a: BioMAP Diversity Plus: LPS Assay for Interleukin-1 alpha (IL1a) Biomarker Activity (AID 2283080). As to conditions: primary human HUVEC with PBMC; actives raise or lower the signal. The gist of the method: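 Readout is IL-1a level by ELISA, 24 h post-dose, fitted as gain or loss relative to DMSO. System: LPS-activated human primary co-culture of vascular endothelium and peripheral blood mononuclear cells, with parallel SRB total-protein cytotoxicity.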

Read-out in test [16]: Monocyte Chemoattractant Protein-1 (MCP1), CCL2 (gene 6347)
Kind of test: BSK_LPS_MCP1: BioMAP Diversity Plus: LPS Assay for Monocyte Chemoattractant Protein-1 (MCP1) Biomarker Activity (AID 2283081). As to conditions: primary human HUVEC with PBMC; actives raise or lower the signal. The method, boiled down:
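Secreted MCP-1 read by ELISA at 24 h post-dosing in an LPS-activated co-culture of endothelial cells with peripheral blood mononuclear cells. Fits run in both directions, DMSO as baseline; parallel SRB staining tracks overt cytotoxicity.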

The nature of test [17]: BSK_LPS_PGE2: BioMAP Diversity Plus: LPS Assay for Prostaglandin E2 (PGE2) Biomarker Activity (AID 2283082). As to conditions: primary human HUVEC with PBMC; actives raise or lower the signal. The gist of the method:
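Compounds were added to the LPS co-culture of endothelium and PBMC, and PGE2 was measured by ELISA after 24 h. Responses in either direction were fitted with DMSO as baseline.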

Read-out in test [18]: C-C motif chemokine 2 (Homo sapiens) (UniProt P13500)
Kind of test: BSK_KF3CT_MCP1: BioMAP Diversity Plus: KF3CT Assay for Monocyte Chemoattractant Protein 1 (MCP1/CCL2) Biomarker Activity (AID 2283073). As to conditions: primary human keratinocytes with fibroblasts; actives raise or lower the signal. The gist of the method:
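ELISA read-out of MCP-1, 24 h post-dose, in primary human skin keratinocytes co-cultured with fibroblasts. Parallel SRB staining monitors cytotoxicity; changes fitted both directions relative to DMSO.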

Chain of E-selectin (Homo sapiens) (P16581 whole entry, looked up): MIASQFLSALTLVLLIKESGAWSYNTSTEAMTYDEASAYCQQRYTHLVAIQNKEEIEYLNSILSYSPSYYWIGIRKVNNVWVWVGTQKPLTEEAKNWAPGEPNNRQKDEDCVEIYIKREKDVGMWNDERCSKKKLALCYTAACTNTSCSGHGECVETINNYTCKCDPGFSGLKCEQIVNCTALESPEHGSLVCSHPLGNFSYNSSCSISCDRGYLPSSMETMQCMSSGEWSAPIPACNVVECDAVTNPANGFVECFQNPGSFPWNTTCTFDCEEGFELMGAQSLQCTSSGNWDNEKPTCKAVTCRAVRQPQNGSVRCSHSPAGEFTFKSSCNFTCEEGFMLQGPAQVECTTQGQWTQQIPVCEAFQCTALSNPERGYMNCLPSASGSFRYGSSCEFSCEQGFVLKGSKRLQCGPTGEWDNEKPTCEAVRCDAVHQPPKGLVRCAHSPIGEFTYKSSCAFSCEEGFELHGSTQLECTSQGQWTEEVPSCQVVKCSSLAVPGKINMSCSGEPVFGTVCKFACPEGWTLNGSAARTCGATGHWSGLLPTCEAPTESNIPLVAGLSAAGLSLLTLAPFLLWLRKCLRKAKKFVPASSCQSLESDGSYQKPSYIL

As to `O=[N+]([O-])c1cccc2ccccc12`, the result in test [1], in test [2], in [3], in test [4], in test [5] and in [6] was inactive. Moreover, the outcome in test [7] was “inactive”; in [8] it was “inactive”; in test [9], “inactive”; in [10] it was “inactive”; in test [11] it was “inactive”; with CD40, CD40 (gene 958), “inactive”. In addition, the result in test [12], in [13], in test [14], in test [15], in test [16] and in test [17] was inactive.

`CC(C)O.CC(C)O.OCCN(CCO)CCO.OCCN(CCO)CCO.[Ti]`: the AC50 in test [1] is 30.6 µM (active); in test [5], 33.7 µM (active). In addition, the result in test [2], in test [3], in test [4], in test [6], in test [7] and in test [8] was inactive. Further, the outcome in test [9] was “inactive”; in test [18], “inactive”; in [10], “inactive”; in test [11], “inactive”; with CD40, CD40 (gene 958), “inactive”; in test [12], “inactive”. Also, the result in test [13], in test [14], in [15], in test [16] and in [17] was inactive.

With `Nc1c(Oc2ccccc2)cc(O)c2c1C(=O)c1ccccc1C2=O`, the values for the AC50 in test [1], in test [2] and in [8] were 15.6 µM (active), 15.8 µM (active) and 0.549 µM (active), respectively. The result in [3], in test [4], in [5], in test [6], in test [7] and in test [9] was inactive. In addition, the outcome in test [10] is “inactive”; in test [11], “inactive”; with CD40, CD40 (gene 958), “inactive”; in test [12] it was “inactive”; in test [13], “inactive”; in test [14] it was “inactive”. The outcome in test [15], in [16] and in test [17] was inactive.

On to `CC(C)(COCC1CO1)COCC1CO1` (stereo not drawn), for which the result in [1], in test [2], in test [3], in test [4], in test [5] and in test [6] was inactive. Besides, the outcome is “inactive” in [7]; “inactive” in [8]; “inactive” in test [9]; “inactive” in test [10]; “inactive” in [11]; “inactive” in the test with CD40, CD40 (gene 958). The result in test [12], in test [13], in [14], in test [15], in test [16] and in [17] was inactive.

The values above are taken from PubChem BioAssay (EPA / NIEHS).
